HT1080 IDH1KD tx – toxicity to HT-1080 IDH1 knockdown cells (counter line). 360,000 compounds, 2% hits. HT-1080 IDH1 knockdown viability, ATP luminescence, 48 h. Potency, µM (series often up to 46.1 µM), for inactives: top-dose activity, negative = toxicity, usual class: cytotoxic;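 further: potency means the concentration at half of the fitted maximal effect; 0% = DMSO wells and -100% = cell-free medium wells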
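% activity derives from luminescence (CellTiter-Glo), normalised to DMSO and no-cell wells. HT-1080-IDH1KD cells, 750/well, had 48 h compound exposure at 37 °C.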
TDP1 cell noCPT – qHTS for Inhibitors of human tyrosyl-DNA phosphodiesterase 1 (TDP1): qHTS in cells in absence of CPT | DT40 Tdp1-/- hTDP1 cells, no CPT, ATP luminescence, 48 h | Potency, µM (titrated, usually from 46.2 µM), without a hit: top-dose activity change, negative = growth inhibition, most hits filed as inhibitors | 420,000 compounds, 15% hits | AID 686978, 2013; further: potency means the concentration at half of the fitted maximal effect; nearly all actives have a fitted effect of over 55% in size
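Seeded 400 DT40-hTDP1 cells/well (vehicle DMSO, no 20 nM CPT); pinned compounds; ≥48 hr at 37 °C; CellTiter-Glo luminescence as viability measure.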
ELG1 repair inh – inhibitors of ELG1-dependent DNA repair in HEK293T cells; HEK293T ELG1-luciferase reporter, luminescence, 16 h; DNA damage induced by 5-fluorouridine; Potency, µM (highest dose often 46.1 µM), without a hit: at the highest dose activity change, negative = inhibition, usual class: inhibitors; 330,000 compounds, 2.3% hits; AID 504467; further: potency means the concentration at half of the fitted maximal effect; nearly all actives have a fitted effect of over 55% in size
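HEK293T cells expressing luciferase-tagged ELG1 (2,000/well) received 5-Fluorouridine plus compound or DMSO for 16 hr at 37 °C. Luciferase was read by ONE-Glo luminescence after 30 min at room temperature.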
HT1080-NT tox – kills 2HG-producing HT-1080-NT fibrosarcoma cells; HT-1080-NT fibrosarcoma viability, CellTiter-Glo ATP luminescence, 48 h; Potency, µM (highest dose often 46.1 µM), for inactives: at the highest dose activity, negative = less viability, usual class: cytotoxic; 360,000 compounds, 1.6% hits; AID 686970;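 further: NT is the 2HG producing partner of a matched IDH1 knockdown line; potency means the concentration at half of the fitted maximal effect; 0% = DMSO-treated cells and -100% = media-only wells without cells; nearly all actives have a fitted effect of over 55% in size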
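Luminescent CellTiter-Glo readout after 48 hours of compound exposure at 37 degrees C defined viability of HT-1080-NT cells. Activity was normalized to DMSO wells and cell-free media wells; concentration-response curves were fitted and assigned curve classes.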
IL-1B inflam inh – blocks inflammasome-driven IL-1 beta release | THP-1 LPS/ATP IL-1B secretion, AlphaLISA, 16 h; active compounds read low | activity change, % at 57.5 µM | 360,000 compounds, 4.7% hits | AID 743279; in the data active means activity change below about -50%; inconclusive means mostly about -30% to -49%
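Secreted IL-1B measured by AlphaLISA bead assay after 16 h compound exposure of THP-1 cells; compounds (final up to 57.5 uM) added 1 h before LPS (250 ng/mL) and ATP (1.25 mM) stimulation; lower signal means less secretion.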
DT40 TDP1 CPT – DT40-hTDP1 cell growth loss with CPT. chicken DT40 Tdp1-/-;hTDP1 cells + 20 nM CPT, ATP luminescence, 48 h. Potency, µM (top dose mostly 46.2 µM), for inactives: top-dose activity change, negative = growth inhibition, actives largely listed as inhibitors. 420,000 compounds, 12% hits; further: potency means the concentration at half of the fitted maximal effect; nearly all actives have a fitted effect of over 55% in size
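Chicken DT40 Tdp1-/- cells stably complemented with human TDP1 were seeded at 400 cells/well in medium containing 20 nM camptothecin, exposed to pin-transferred compounds, and grown at 37 °C for at least 48 hr. Viability was read as ATP luminescence.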
* = called active by the depositor. Only some compounds are listed: those with a hit (about 19% of all), similar ones and a draw of the others. Unless noted, the call rests on the fitted dose curve; in most records, active means well fitted curve in the direction sought with a large enough effect; inconclusive means small, poorly fitted or top-dose-only effect, or another doubt; inactive means no such curve, though single readings can be large; an effect the other way counts as inactive or inconclusive. Unless noted, on the % scale 0 is the no-effect control and ±100 the full control effect.

Screening CCOC(=O)C1CCN(c2c(C(=O)c3ccccc3)cnc3ccc(Cl)cc23)CC1 returned HT1080 IDH1KD tx -1%, TDP1 cell noCPT 18µM*, ELG1 repair inh -9%, HT1080-NT tox 1%, IL-1B inflam inh 37 and DT40 TDP1 CPT 23µM*.
For CCCCCCn1c(COc2ccccc2F)nnc1SCC(=O)NC1CCS(=O)(=O)C1 (stereo unspecified) the results were HT1080 IDH1KD tx 5%, TDP1 cell noCPT -24%, HT1080-NT tox -1%, IL-1B inflam inh -16 and DT40 TDP1 CPT inconclusive.
COc1ccc(Cl)cc1NC(=O)c1oc2ccc(S(=O)(=O)N3CCCCC3)cc2c1C was read as TDP1 cell noCPT -1% and DT40 TDP1 CPT 12%.
O=[N+]([O-])c1ccc(-c2nc3ccc([N+](=O)[O-])cc3[nH]2)cc1 was read as HT1080 IDH1KD tx inconclusive, TDP1 cell noCPT 9.2µM*, ELG1 repair inh inconclusive, HT1080-NT tox inconclusive, IL-1B inflam inh -91* and DT40 TDP1 CPT 13µM*.
`COc1ccc(S(=O)(=O)Nc2ccc(N3CCOCC3)cc2)cc1` gave HT1080 IDH1KD tx -4%, TDP1 cell noCPT -1%, ELG1 repair inh -6%, HT1080-NT tox -3%, IL-1B inflam inh -3 and DT40 TDP1 CPT -14%.
`O=C(Cc1cccs1)Nc1c(C(=O)Nc2ccc(F)cc2)oc2ccccc12` gave TDP1 cell noCPT -21% and DT40 TDP1 CPT -25%.
For COc1ccc(C(C)NC(=O)c2ccc([N+](=O)[O-])cc2)cc1OC (stereo unspecified) the results were HT1080 IDH1KD tx 2%, TDP1 cell noCPT 0.52µM*, ELG1 repair inh -24%, HT1080-NT tox 5%, IL-1B inflam inh -7 and DT40 TDP1 CPT 0.92µM*.
Screening COc1ccccc1N1CCN(C(=O)c2cc3n(n2)C(C(F)(F)F)CC(c2ccco2)N3)CC1 (stereo unspecified) returned HT1080 IDH1KD tx -10%, TDP1 cell noCPT 18µM*, ELG1 repair inh -28%, HT1080-NT tox -7%, IL-1B inflam inh -15 and DT40 TDP1 CPT 15µM*.
For CCOc1ccccc1-c1cc(NC)ncn1 the results were HT1080 IDH1KD tx -1%, TDP1 cell noCPT -13%, HT1080-NT tox 13%, IL-1B inflam inh 22 and DT40 TDP1 CPT 3%.
For Cn1c(SCC(=O)NNC(=O)Cc2ccccc2)nnc1-c1ccc(Cl)cc1 the results were HT1080 IDH1KD tx 2%, TDP1 cell noCPT -7%, ELG1 repair inh 15%, HT1080-NT tox -1%, IL-1B inflam inh -26 and DT40 TDP1 CPT -11%.
Screening CCN(CC)c1ccc(N=Nc2ccc(S(=O)(=O)N(C)C)cc2)c(S(=O)(=O)NCC[n+]2ccccc2)c1 returned TDP1 cell noCPT -30% and DT40 TDP1 CPT -20%.
CC1(CCC(=O)N2CCCC(Nc3ccc(F)cc3)C2)CC1 (stereo unspecified) was read as HT1080 IDH1KD tx -8%, TDP1 cell noCPT -11%, ELG1 repair inh inconclusive, HT1080-NT tox -3%, IL-1B inflam inh 19 and DT40 TDP1 CPT -12%.
Screening COC(=O)CCc1sc(Nc2ccccc2)nc1-c1ccc(OC)cc1 returned HT1080 IDH1KD tx -2%, TDP1 cell noCPT 16µM*, ELG1 repair inh inconclusive, HT1080-NT tox -2%, IL-1B inflam inh -22 and DT40 TDP1 CPT inconclusive.
Screening O=C(COC(=O)c1ccc(O)cc1)NC1CCCCCCC1 returned HT1080 IDH1KD tx 1%, TDP1 cell noCPT inconclusive, HT1080-NT tox -4%, IL-1B inflam inh 49 and DT40 TDP1 CPT -14%.
